Screening results deposited in PubChem by National Center for Advancing Translational Sciences (NCATS).
Marburg entry inh = blocks Marburg virus binding to or entry into cells; Marburg virus pseudotyped entry inhibition, cell reporter; hit rate 1.8% among 300,000; Potency, µM (top dose mostly 37.8 µM), for inactives: top-dose activity change, negative = inhibition, actives largely listed as inhibitors; calls by dose curve; tested in HEK293 cells; further: potency means the concentration at half of the fitted maximal effect
HCMV antiviral = human cytomegalovirus inhibition; hit rate 4.5% among 410,000; activity change, negative = inhibition, % at 57.5 µM; HFF cells, HCMV-luciferase reporter, 72 h; hits give low values; in the data active means activity change below about -60%; inconclusive means no clear call, values can overlap the other calls; inactive means above about -39%
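Two-dose cell screen: HFF monolayers treated with compounds and infected with luciferase-expressing HCMV at 1 PFU/cell, 72 h at 37C, then lysed for luciferase measurement.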
Lassa entry inh = inhibitors of Lassa virus binding or cell entry. Lassa virus pseudotype entry inhibition, cell reporter. Potency, µM (doses to about 37.9 µM), without a hit: at the highest dose activity change, negative = inhibition, hits mostly inhibitors. hit rate 1.2% among 300,000. AID 540256; calls by dose curve; tested in HEK293 cells; further: potency means the concentration at half of the fitted maximal effect; nearly all actives have a fitted effect of over 50% in size
HCV inhibitor = inhibitors of hepatitis C virus infection. Huh7.5.1 HCVcc-Cre infection, luciferase reporter, 44 h. Potency, µM (series often up to 41.8 µM), inactives show at the highest dose activity change, negative = inhibition, most hits filed as inhibitors. hit rate 3.4% among 340,000. AID 651820; active means well fitted inhibition curve with a large enough effect; inconclusive means small, poorly fitted or top-dose-only effect, or another doubt; inactive means no such curve, though single readings can be large or run the other way; further: potency means the concentration at half of the fitted maximal effect
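HCVcc-Cre virus at an moi near 0.5 was added right after compound to cells cultured 4 h from seeding (1,000 cells/well). Luciferase activity was determined 44 h later, 15 min after substrate addition at RT.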
VACV mCherry inh = inhibitors of vaccinia virus infection (mCherry reporter signal). Vaccinia virus mCherry reporter infection, fluorescence. hit rate 0.63% among 310,000. Potency, µM (doses to about 36.5 µM), for the others: at the highest dose activity change, negative = inhibition, actives largely listed as inhibitors; calls by dose curve; tested in A549 cells; further: potency means the concentration at half of the fitted maximal effect; nearly all actives have a fitted effect of over 35% in size
Vaccinia Venus = vaccinia inhibition (Venus reporter). Potency, µM (highest dose often 36.5 µM), for inactives: top-dose activity change, negative = inhibition, most hits filed as inhibitors. hit rate 0.46% among 330,000. Vaccinia virus Venus reporter expression, fluorescence; calls by dose curve; tested in A549 cells; further: potency means the concentration at half of the fitted maximal effect; nearly all actives have a fitted effect of over 30% in size
* marks the source's active call; other numbers are inactive results; i = inactive; ? = inconclusive; / = no result shown; ! = not active in a repeat; [ ] = another dose, or the depositor's remark. In the library only some 7.8% were active in any assay of this set; here they are far more common. On the % scale 0 is the no-effect control and ±100 the full control effect.

SMILES | Marburg entry inh | HCMV antiviral | Lassa entry inh | HCV inhibitor | VACV mCherry inh | Vaccinia Venus
C=C1CCC2C(CC2(C)C)C(=O)CCC1O (centres undefined) | / | / | / | / | -0.2% | 0.0%
CSc1nc(Sc2ccccc2)c2ccccc2n1 | ? | -19.7 | -0.8% | 4.47µM* | -1.0% | 3.0%
CC(C)C[C@@H](COCc1ccc(Cl)cc1)N1CCN(C(=O)c2ccc(C(F)(F)F)cc2)CCC1=O | / | -1.6 | / | / | 2.4% | -8.7%
CCc1cccc(C)c1NC(=O)CN1C(=O)c2ccccc2Sc2ncccc21 | / | -18.4 | 0.6%[46.1 µM] | / | -11.8% | -9.5%
COc1cccc(/C=N/Nc2ccc(C(=O)O)cc2)c1O | / | -95.4* | / | 21.3% | -8.6% | -13.2%
CN(C)[C@@H]1CC[C@@]23CCCN2C(=O)CCC[C@H]3[C@H]1Cc1ccccc1 | / | 1.7 | / | / | / | /
COc1ccc(-c2nc3ccccc3c(=O)n2NC(=O)c2cccnc2Cl)cc1OC | 5.2%[46.1 µM] | ? | -3.7% | 3.4% | i | 4.3%
CC(=O)C1C(N2CC2)CC2C3CCC4=CC(=O)CCC4(C)C3CCC21C (centres undefined) | ? | -62.7* | ? | 0.562µM* | -17.4% | ?
Clc1nc(NCc2cccs2)c2[nH]cnc2n1 | / | / | / | / | -29.6% | -26.0%
O=C(CCN1C(=O)C2CC=CCC2C1=O)N1CCN(C2=NCCCC2)CC1 (centres undefined) | 20.6% | / | / | / | / | /
COc1ccc(C)cc1NC(=O)COC(=O)c1c(-c2ccccc2)noc1C | / | -14.7 | / | / | -20.7% | ?
Nc1nc2c(nc(Br)n2C2OC3COP(=O)(O)O[C@@H]3C2O)c(=O)[nH]1 (some centres undefined) | ? | / | -7.3% | / | / | /
CC(C)Cn1c([N+](=O)[O-])nc2c1c(=O)[nH]c(=O)n2C | ? | -103.2* | 7.08µM* | ? | ? | ?
CCS(=O)(=O)c1nc(S(=O)(=O)c2ccc(Cl)cc2)c(NCc2ccccc2Cl)s1 | ? | -14.2 | -13.7%[46.1 µM] | / | -11.0% | -7.8%
COc1ccc(N2CCN(C(=O)CCC(=O)N3CCOc4ccc(Cl)cc43)CC2)cc1 | / | -98.7* | / | ? | 14.1µM* | ?
COc1ccc(C2c3ccc4ccccc4c3Oc3ncn(CCCO)c(=N)c32)cc1 (centres undefined) | ? | 37.6 | 11.2µM* | -25.5% | -18.9% | ?
Cc1cc(C(=O)COc2ccccc2C(N)=O)c(C)n1CC1CCCO1 (centres undefined) | ? | -62.0* | -13.4% | 1.78µM* | -11.1% | -17.0%
C[C@@H]1[C@@H](Sc2ccccc2)CC(=O)O[C@@H]1c1ccc(-c2ccccc2)cc1 | / | ? | / | ? | ? | 2.51µM*
O=S1(=O)CCS(=O)(=O)C1c1ccccc1 | ? | -16.3 | ? | 24.2% | 11.2µM* | ?
COc1ccc(Nc2c3c(nc4ccc(C)cc24)CCC3)cc1 | / | -81.3* | / | ? | / | /
Cc1nc(SCc2ccc(C(=O)O)cc2)nc2c1CCCC2 | ? | -61.5* | -28.3%[46.1 µM] | 20.2% | i | -19.4%
Cc1cc(C)c(C(=O)Nc2ccccc2)c(SCC(=O)Nc2ccc(Br)cc2C)n1 | ? | -69.2* | -18.0%[46.1 µM] | / | -17.0% | -14.0%
O=C(Nn1c(O)c(C=C2N=c3ccccc3=N2)sc1=S)c1ccccc1Cl | -5.0% | -91.2* | ? | -1.3% | / | /
Clc1cccc(N2CCN(c3c4c(nc5nncn35)CCC4)CC2)c1 | ? | -64.8* | 8.8%[46.1 µM] | / | ? | -28.3%
CCOc1ccc2[nH]c3c(N4CCc5ccccc5C4)ncnc3c2c1 | 10µM* | 8.8 | ? | -79.0% | 3.55µM* | ?
SMILES | Marburg entry inh | HCMV antiviral | Lassa entry inh | HCV inhibitor | VACV mCherry inh | Vaccinia Venus
COc1ccc(OC)c(/C=C/c2ccc3ccccc3[n+]2C)c1 | / | / | / | / | 25.8% | 10.9%
COc1ccccc1-c1noc2nc(Nc3cccc(Cl)c3)ccc12 | / | 18.1 | / | / | / | /
O=C(/C=C/c1ccccc1[N+](=O)[O-])Nc1cccc(S(=O)(=O)NC2=NCCCCC2)c1 | / | 0.6 | / | 3.16µM* | i | -16.6%
CN(c1ccccc1)S(=O)(=O)c1cccc(NC(=O)Cn2cnc3ccccc3c2=O)c1 | -15.7% | -20.5 | ? | 2.82µM* | / | ?
CCOC(=O)N1CCN(S(=O)(=O)c2ccc(C)cc2)C1c1ccc(OC)cc1 (centres undefined) | ? | -17.0 | 23.1µM* | -10.2% | / | /
COCCNC(=O)C1CCCN(C(=O)c2cc(-c3cccs3)oc2C)CC1 (centres undefined) | / | -67.2* | / | / | i | 2.9%
c1nc(NCCN2CCOCC2)c2c3c(sc2n1)CCCCC3 | -3.8% | 0.8 | -7.2% | 15.0% | / | /
CN=C1SC(CC(=O)NCCc2ccc(OC)c(OC)c2)C(=O)N1C (centres undefined) | ? | -63.5*! | 6.8%[46.1 µM] | -13.2% | -9.7% | 7.1%
COc1cccc(N2CCN(Cc3cc(=O)oc4cc(C)ccc34)CC2)c1 | 3.0%[46.1 µM] | 0.6 | -15.1%[46.1 µM] | / | -4.4% | -10.8%
Cc1nc2ccc(NS(=O)(=O)c3ccc(C)c(C)c3)cc2s1 | ? | -88.4* | -12.5% | ? | -8.2% | ?
COc1ccccc1CNC(=O)c1c(O)nc2c(C)cccn2c1=O | 17.9%[46.1 µM] | -3.8 | / | / | -13.0% | -4.5%
Cc1ccc(Cl)cc1NC(=O)Cn1c(=O)n(CCC(=O)N2CCc3ccccc3C2)c(=O)c2ccccc21 | 2.1%[46.1 µM] | 5.7 | ? | / | -25.2% | -10.1%
Brc1cccc[n+]1CCC[n+]1ccccc1Br | / | / | / | / | i | -11.1%
CC(C)C12CN3CC(C(C)C)(CN(C1)C3c1ccc([N+](=O)[O-])o1)C2=O (centres undefined) | -0.5%[46.1 µM] | -72.4* | 0.3% | 8.2% | i | -7.5%
CCCCN(CC)CCCNC(=O)c1sc2nc(C)cc(C)c2c1-n1cccc1 | -0.1%[46.1 µM] | 18.1 | 2.4%[46.1 µM] | / | -17.7% | -4.9%
O=C(O)c1[nH]c2ccc(Cl)cc2c1CC(=O)N1CCN(C(=O)c2ccco2)CC1 | 10.9% | 5.5 | 10.0% | 10.6% | / | -14.2%
COc1ccc(CNC(=O)C(C)OC(=O)c2cccc(N(C)C)c2)cc1 (centres undefined) | / | 28.6 | / | ? | / | /
Cc1c(C(=O)NCCC2CCCN2C)cnn1-c1nccc(-c2ccccc2F)n1 (centres undefined) | / | / | / | / | -7.0% | 4.9%
O=C(NCc1ccccc1)c1ccc(N2CCC3(CC2)CC(c2ccc(Cl)cc2)=NO3)c([N+](=O)[O-])c1 | / | ? | / | 4.47µM* | 0.0% | -7.5%
CCCCCCCCCCCCCC(=O)O[C@@H]1[C@@H](C)[C@@]2(O)[C@@H](C=C(CO)C[C@@]3(O)C(=O)C(C)=C[C@@H]23)C2C(C)(C)[C@@]21OC(C)=O (some centres undefined) | 22.4µM* | / | 6.51µM* | / | / | /
Cc1cccc(Cn2c(C)c(CNC3CCCCCC3)c(C(=O)O)c2C)c1 | -12.1%[46.1 µM] | -11.7 | -9.4%[46.1 µM] | / | -7.1% | -0.5%
O=C(CSc1oc(-c2ccc(F)cc2)nc1S(=O)(=O)c1ccccc1)NCC1CCCO1 (centres undefined) | ? | -63.6* | -19.9% | -7.7% | -14.5% | -11.5%
